Reference: PubChem BioAssay AID1159580 (chemical genetic matrix, 2015)
In all, about 5,500 compounds went through this assay and about 2,000 (36%) were called active. Inconclusive results (about 18%) are left out. Cut-off read from the data, not from the text of the source: active = normalized growth mostly below about 0.91 (no sharp cut-off); inconclusive = no clear call, values can overlap the other calls; inactive = mostly above about 0.92. This is one part of the list.

Test: chemical genetic growth profiling, strain panel (AID 1159580);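 note: tested at 20 µM; growth read once vehicle control cultures reached saturation at 30 °C; 1 = growth at the plate median or of vehicle wells; lower values mean less growth of the strain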
Conditions: S. cerevisiae deletion strains, growth OD

Measured: normalized growth

C[C@H](N)CN1CCc2ccc(Br)cc21
inactive: locus YAL040C, strain CLN3, hits give low values 0.979 | locus YCL061C, strain MRC1 (second series), hits give low values 0.992 | locus YDR150W, strain NUM1, hits give low values 1 | locus YDR363W, strain ESC2, hits give low values 1.01 | locus YER002W, strain NOP16, hits give low values 0.992 | locus YGR078C, strain PAC10, hits give low values 1.02 | locus YJR075W, strain HOC1, hits give low values 1 | locus YMR307W, strain GAS1, hits give low values 1 | locus YNL153C, strain GIM3, hits give low values 0.997 | locus YNL175C, strain NOP13, hits give low values 1.01 | locus YNL197C, strain WHI3, hits give low values 1.02 | locus YNL224C, strain SQS1, hits give low values 1.01 | locus YOR083W, strain WHI5 (second series), hits give low values 1 | locus YPL055C, strain LGE1, hits give low values 0.968
